Here are results for 55 compounds from ChEMBL document CHEMBL4888484, “Replenishing the malaria drug discovery pipeline: Screening and hit evaluation of the MMV Hit Generation Library 1 (HGL1) against asexual blood stage Plasmodium falciparum ,using a nano luciferase reporter read-out” (2022).

In all, about 150,000 compounds went through this assay and about 540 (0.36%) showed an effect of 50% or more. This excerpt belongs to a sample that is enriched for strong results.

The test system of this assay is Plasmodium falciparum. Briefly: Primary screen in NF54 nanoGlo assay, in single point, at 2uM, 72h; a lower Z score goes with more inhibition. In kind it is functional, Erythrocyte. The settings on record: timepoint 72 hour.
A word on the % Inhibition: it is the change of the read-out against control, counted positive when it falls. As to `O=C(CCCn1cccn1)NS(=O)(=O)c1ccc2ccccc2c1`, the “% Inhibition” value was found to be -7% and the Z score is listed as 0.99.
On the same counts, the results for `COc1ccc(F)cc1S(=O)(=O)N1CCc2noc(N)c2C1` are 72% and -5.81.
For `CCOc1cc(CN2CC[S+]([O-])CC2)ccc1OC` the same measures were 6% and -1.1.
For `Cc1noc(Cl)c1CC(=O)N1CCCC(C)(C)CC1` the same measures were 44% and -6.85.
Take `Cn1cc(Cl)cc1C(=O)N1CCN(Cc2ccccc2F)C(=O)C1`: the “% Inhibition” value turned out to be -2% and the Z score is recorded as 0.24.
On the same counts, the results for `Cc1ccc(C(=O)N2CCC[C@H](CCC(=O)N3CCN(c4ccccn4)CC3)C2)s1` are -8% and 1.24.
For `Cn1nccc1CNC(CO)CC(O)C(C)(C)C` (stereo not given) the same measures were -3% and 0.38.
Turning to `CNCCc1c(-c2ccccc2)[nH]n(-c2ccccc2)c1=O`, the “% Inhibition” value turned out to be 82% and the Z score is recorded as -6.33.
On the same counts, the results for `Cc1cccc(CN2CCC[C@@](O)(CN3CCN(CC4CC4)CC3)C2=O)c1` are -10% and 1.1.
As for `CN(CC(C)(CO)CO)C(=O)c1ccsc1`, the “% Inhibition” value was 6% and the Z score was determined as -0.9.
In the case of `O=C(NCCc1nccs1)c1n[nH]c2c1CCc1ccccc1-2`, the “% Inhibition” value is -9% and the Z score turned out to be 1.37.
On the same counts, the results for `CC(C)(C)c1nc(CNc2ccc(S(=O)(=O)CCO)cc2)no1` are 52% and 1.4.
Turning to `CNc1nc(NCc2ccccc2)nc2ccccc12`, the “% Inhibition” value is recorded as 81% and the Z score was -8.4.
For `COc1ccc(CC(=O)N2CCCS(=O)(=O)C[C@H]2C2CC2)nc1` the same measures were -1% and 0.08.
On the same counts, the results for `CCN(C(=O)c1ccccc1Cc1ccc(C)cc1)C1CCOCC1` are -13% and 1.36.
On the same counts, the results for `CN1CCN(C[C@@]2(Cc3ccccc3)CCOC2)CC1` are -3% and 0.56.
As to `Cc1cccc(NCc2ccc(N3N=C(c4ccccc4)C[C@H]3c3ccccc3)cc2)c1`, the “% Inhibition” value is -1% and the Z score was 0.11.
For `Cc1c(-c2n[nH]c3c2CN(C(=O)c2csnn2)CC3)cccc1C(F)(F)F` the same measures were -12% and 1.03.
Take `CC1CCN(c2nccnc2Oc2ccc(C(=O)N3CCN(c4ccccc4Cl)CC3)cc2)CC1`: the “% Inhibition” value is 11% and the Z score was -1.7.
For `Cn1c(=O)c2c(-c3ccc(Br)cc3)n(-c3ccccn3)cc2n(C)c1=O` the same measures were -5% and 0.83.
On the same counts, the results for `N#Cc1c(NC(=O)Nc2cn3ccccc3c2C#N)cn2ccccc12` are 65% and 1.13.
For `COc1ccc(C(=O)c2oc3ccccc3c2NC(=O)c2csnn2)cc1Cl` the same measures were -18% and 1.56.
As for `Cc1csc(Oc2ccc(N)cc2F)n1`, the “% Inhibition” value is -12% and the Z score is given as 1.47.
On the same counts, the results for `COc1ccc(Cl)cc1C(=O)N[C@H]1CCc2nn(C)c(=O)cc2C1` are -18% and 3.11.
For `COc1ccc(CN2CC[C@@H]3C(=O)NCCCCCCN(Cc4ccncc4)[C@@H]3C2)cc1Cn1ccnc1` the same measures were 59% and -7.78.
On the same counts, the results for `CC[n+]1c(/C=C/N(C)c2ccccc2)oc2ccc(-c3ccccc3)cc21` are 88% and -9.92.
Consider `O=C(NCCN1CCC[C@H](CO)C1)c1cccc(-c2ccc3occc3c2)c1`, for which the “% Inhibition” value was -3% and the Z score was 0.37.
On the same counts, the results for `Cc1nncn1C1CCN(S(=O)(=O)c2ccc(Cl)cc2)CC1` are -11% and 1.89.
On the same counts, the results for `O=C1c2cc(Nc3ccccc3)c3c4c(cc(Nc5ccccc5)c(c24)C(=O)N1c1ccccc1)C(=O)N(c1ccccc1)C3=O` are 3% and -0.42.
As to `COc1ccc(CN2C[C@H]3CC[C@@H](C2)N(C(=O)c2nc(C)c[nH]2)C3)cc1`, the “% Inhibition” value is reported as -2% and the Z score is given as 0.32.
For `Clc1cccc(-c2ccc(CN3CCN([C@H]4CCNC4)CC3)o2)c1` the same measures were -17% and 1.55.
On the same counts, the results for `CN1CCC(N2CCC(CN(Cc3ccncc3)C3CCOCC3)CC2)CC1` are 0% and 0.
On the same counts, the results for `Cc1n(CC(=O)c2ccccc2)c2ccccc2[n+]1CC(=O)c1ccccc1` are 59% and -12.26.
`CC(C)n1ccnc1[C@H]1CCCN(C(=O)c2cnc3c(c2)CCCC3)C1`: the “% Inhibition” value is on record as 3% and the Z score is given as -0.26.
For `COc1ccc(NCC(=O)Nc2cc(C(F)(F)F)cc(NC(=O)CNc3ccc(OC)cc3)c2Cl)cc1` the same measures were -10% and 1.34.
For `COc1ncnc(OC)c1CNc1cnn(C)c1` the same measures were 35% and -0.52.
For `CN(C)Cc1ccc(NC(=O)c2cc(F)cc3c(=O)c4cc(F)ccc4[nH]c23)cc1` the same measures were 77% and -11.59.
In the case of `O=C(Nc1ccc2c(c1)OCO2)c1ccc(=O)n(Cc2ccc(Cl)cc2)c1`, the “% Inhibition” value is given as -15% and the Z score was determined as 1.88.
For `CCn1ccc(C(=O)N2CCc3cc4ccc3[C@@H]2c2cccc(c2)OCCCNC(=O)c2cc(ccc2O)O4)cc1=O` the same measures were 7% and -1.26.
Take `CNC(=O)[C@@H]1C[C@H](NCc2ccccc2F)CN1CC(c1ccccc1)c1ccccc1`: the “% Inhibition” value is recorded as 9% and the Z score amounted to -1.28.
Take `O=C1NCCCOc2cccc(c2)[C@H]2c3ccc(cc3CCN2C(=O)CCN2CCOCC2)Oc2ccc(O)c1c2`: the “% Inhibition” value is reported as 39% and the Z score is -8.79.
As to `Cc1cc([C@@H]2CCCCN2CCn2cc(Cl)cn2)no1`, the “% Inhibition” value is listed as -11% and the Z score is on record as 1.54.
For `Cc1ccc(-c2ncc(CN3CCCC4(C3)OCCO4)s2)o1` the same measures were -5% and 0.88.
On the same counts, the results for `O=C(Nc1cccc(CNc2nc3ccccc3o2)c1)c1ccccn1` are -13% and 1.61.
For `O=C(NCCOc1ccccc1)c1ccc(C(=O)NCCOc2ccccc2)s1` the same measures were 56% and -0.3.
With `CC(C)(C)OC(=O)NC1CCCC1Nc1cnn(-c2ccccn2)c1` (stereo not given), the “% Inhibition” value is on record as -13% and the Z score was 1.28.
On the same counts, the results for `CCN1C[C@]2(CCCN(C(=O)c3ccccc3N3CCCC3)C2)CCC1=O` are 7% and -1.03.
For `Cn1ccc(NS(=O)(=O)c2cccc3c2N=S=N3)n1` the same measures were -1% and 0.06.
Regarding `O=C(NCCN1CCOCC1)c1c[nH]c2ccc(Cl)cc2c1=O`, the “% Inhibition” value is 1% and the Z score worked out at -0.13.
For `O=C(Cn1nnc2ccccc21)c1ccccc1` the same measures were -12% and 1.78.
Take `CCc1ncc(NC(=O)c2coc(-c3ccccc3)n2)cn1`: the “% Inhibition” value came out at -21% and the Z score is listed as 2.66.
On the same counts, the results for `O=C(NCc1cccnc1)c1coc(CN(Cc2ccccc2)Cc2ccccc2C(F)(F)F)n1` are 0% and 0.02.
For `Cc1nc(-c2c(C)c(C)nn(C)c2=O)sc1C(=O)NC[C@H](C)N1CCc2ccccc21` the same measures were 31% and -3.46.
On the same counts, the results for `CC(C)c1nnc(C2CCN(C(=O)c3c[nH]c4ccccc34)CC2)o1` are 11% and -1.46.
With `Cc1nc2cc(NC(=O)[C@@]3(C)CCCN(C(=O)c4ccccc4)C3)ccc2o1`, the “% Inhibition” value was found to be 55% and the Z score was -8.5.
